PubChem BioAssay (NCATS)
Records with an inconclusive call do not appear. Entries that show only a call come without a potency. Calls of active or inactive are those of the source. The call rests on the fitted dose curve; in most records, active means well fitted curve in the direction sought with a large enough effect; inconclusive means small, poorly fitted or top-dose-only effect, or another doubt; inactive means no such curve, though single readings can be large; an effect the other way counts as inactive or inconclusive.

Key:
[1] = biological target: Chromobox protein homolog 1 (Homo sapiens) (UniProt P83916); test: qHTS Validation Assay for Inhibitors of HP1-beta Chromodomain Interactions with Methylated Histone Tails (AID 488953); further: nearly all actives have a fitted effect of over 50% in size; further: potency means the concentration at half of the fitted maximal effect
Method in brief: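 AlphaScreen proximity readout: streptavidin donor and Ni-chelate acceptor beads, 10 ug/mL final, 30 min dark, RT. Complex of 50 nM HP1-beta and 50 nM b-H3(1-18)K9me3 formed 30 min, then compound-treated 30 min; PBS pH 7.4/0.01% Tween-20.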

[2] = biological target: Methanococcus maripaludis chaperonin (MmCpn) (UniProt Q6LX38); test: High-Throughput Screening for Modulators of Cytosolic Chaperonin Activity: MmCpn Primary Screen (AID 488978);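 further: 50 nM MmCpn enzyme hydrolysing 30 µM ATP at 37 °C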
Method in brief: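 ADP formation read by HTRF Transcreener, 665/590 nm emission after 320 nm excitation. Enzyme: archaeal chaperonin at 50 nM final; substrate ATP 30 uM final; 10 min, 37C, after 5 min compound preincubation at RT.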

[3] = biological target: Transient receptor potential cation channel subfamily V member 1 (Homo sapiens) (UniProt Q8NER1); test: HTS Assay for Compounds that Act as Enhancers of the Vanilloid Receptor 1 (AID 488979)
Method in brief: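 TRPV1 cells loaded with Fluo-8 calcium dye; compound added and Ca2+ signal (ex 480/em 520 nm) followed 3 min, then capsaicin at EC20 added and read 2 more min to detect enhancement.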

[4] = biological target: Thyrotropin receptor (Homo sapiens) (UniProt P16473); test: qHTS Assay for Antagonists of the Thyroid Stimulating Hormone Receptor (AID 488980); further: series mostly up to about 58 µM
Method in brief: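 TSHR-HEK293 cells; 70 uM RO 20-1724 PDE inhibitor; compound + EC80 TSH (4 nM final); anti-cAMP cryptate antibody/cAMP-d2 in lysis buffer, 30 min RT; HTRF 665/620 nm read.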

[5] = biological target: D(1A) dopamine receptor (Homo sapiens) (UniProt P21728); test: HTS Assay for Allosteric Agonists of the Human D1 Dopamine Receptor: Primary Screen for Agonists (AID 488981); further: potency means the concentration at half of the fitted maximal effect
Method in brief: (§1)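 Tetracycline-induced HEK293 Trex D1 cells with forced coupling to calcium, loaded with no-wash calcium dye; kinetic fluorescence read 180 s after compound addition for agonism, then a further 180 s after an EC20 dopamine challenge for potentiation.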

[6] = biological target: D(1A) dopamine receptor (Homo sapiens) (UniProt P21728); test: HTS Assay for Allosteric Agonists of the Human D1 Dopamine Receptor: Primary Screen for Potentiators (AID 488982); further: potency means the concentration at half of the fitted maximal effect
Method in brief: as §1

[7] = biological target: D(1A) dopamine receptor (Homo sapiens) (UniProt P21728); test: HTS Assay for Allosteric Agonists of the Human D1 Dopamine Receptor: Primary Screen for Antagonists (AID 488983);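 further: calcium flux response to an EC80 dopamine challenge measured with no-wash dye; nearly all actives have a fitted effect of over 65% in size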; further: potency means the concentration at half of the fitted maximal effect
Method in brief: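 Calcium flux readout, no-wash dye, inducible HEK293 T-REx D1 line (force-coupled). Compound added after 10 s baseline, 180 s kinetic read; then dopamine at EC80, further 180 s read.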

[8] = Validation screen for small molecules that induce genotoxicity in human embryonic kidney (HEK293T) cells expressing luciferase-tagged ELG1 (AID 493106); further: potency means the concentration at half of the fitted maximal effect
Method in brief: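 qHTS format; 2,000 HEK293T ELG1-luc cells/well; 23 nL compound via pin tool; 16 hr, 37 °C/5% CO2; ONE-Glo, 30 min RT; luminescence read.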

[9] = biological target: ATPase family AAA domain-containing protein 5 (Homo sapiens) (UniProt Q96QE3); test: Validation screen for small molecules that inhibit ELG1-dependent DNA repair in human embryonic kidney (HEK293T) cells expressing luciferase-tagged ELG1 (AID 493107); further: nearly all actives have a fitted effect of over 70% in size; further: potency means the concentration at half of the fitted maximal effect
Method in brief: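 ELG1-luciferase HEK293T reporter; 5-fluorouridine + compound/DMSO, 16 hr, 37 °C, 5% CO2; ONE-Glo 30 min RT; luminescence read, qHTS format.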

[10] = biological target: ATP-dependent 6-phosphofructokinase (Trypanosoma brucei brucei) (UniProt O15648); test: qHTS Assay to Find Inhibitors of T. brucei phosphofructokinase: hit validation (AID 492961); further: series mostly up to about 51 µM
Method in brief: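 Luminescence from ADP-Glo reports ADP generated as T. brucei PFK (1.25 nM) phosphorylates 0.5 mM fructose-6-phosphate using 0.1 mM ATP. Reactions ran 45 min at room temperature, pH 8.0.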

Sequence of ATP-dependent 6-phosphofructokinase (Trypanosoma brucei brucei) (O15648 whole entry, looked up): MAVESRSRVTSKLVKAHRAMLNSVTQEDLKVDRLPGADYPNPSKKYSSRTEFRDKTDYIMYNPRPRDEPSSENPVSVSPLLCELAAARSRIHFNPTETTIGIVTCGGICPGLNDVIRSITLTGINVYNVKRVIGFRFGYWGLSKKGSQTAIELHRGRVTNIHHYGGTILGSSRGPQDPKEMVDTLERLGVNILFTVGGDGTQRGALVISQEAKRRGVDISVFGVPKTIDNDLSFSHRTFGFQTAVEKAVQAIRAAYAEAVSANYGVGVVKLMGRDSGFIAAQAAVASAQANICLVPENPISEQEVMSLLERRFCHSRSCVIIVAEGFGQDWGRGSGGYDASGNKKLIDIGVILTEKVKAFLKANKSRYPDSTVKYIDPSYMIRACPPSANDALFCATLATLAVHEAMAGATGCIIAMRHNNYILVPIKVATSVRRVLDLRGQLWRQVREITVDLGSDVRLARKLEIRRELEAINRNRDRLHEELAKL
Sequence of Transient receptor potential cation channel subfamily V member 1 (Homo sapiens) (Q8NER1 whole entry, looked up): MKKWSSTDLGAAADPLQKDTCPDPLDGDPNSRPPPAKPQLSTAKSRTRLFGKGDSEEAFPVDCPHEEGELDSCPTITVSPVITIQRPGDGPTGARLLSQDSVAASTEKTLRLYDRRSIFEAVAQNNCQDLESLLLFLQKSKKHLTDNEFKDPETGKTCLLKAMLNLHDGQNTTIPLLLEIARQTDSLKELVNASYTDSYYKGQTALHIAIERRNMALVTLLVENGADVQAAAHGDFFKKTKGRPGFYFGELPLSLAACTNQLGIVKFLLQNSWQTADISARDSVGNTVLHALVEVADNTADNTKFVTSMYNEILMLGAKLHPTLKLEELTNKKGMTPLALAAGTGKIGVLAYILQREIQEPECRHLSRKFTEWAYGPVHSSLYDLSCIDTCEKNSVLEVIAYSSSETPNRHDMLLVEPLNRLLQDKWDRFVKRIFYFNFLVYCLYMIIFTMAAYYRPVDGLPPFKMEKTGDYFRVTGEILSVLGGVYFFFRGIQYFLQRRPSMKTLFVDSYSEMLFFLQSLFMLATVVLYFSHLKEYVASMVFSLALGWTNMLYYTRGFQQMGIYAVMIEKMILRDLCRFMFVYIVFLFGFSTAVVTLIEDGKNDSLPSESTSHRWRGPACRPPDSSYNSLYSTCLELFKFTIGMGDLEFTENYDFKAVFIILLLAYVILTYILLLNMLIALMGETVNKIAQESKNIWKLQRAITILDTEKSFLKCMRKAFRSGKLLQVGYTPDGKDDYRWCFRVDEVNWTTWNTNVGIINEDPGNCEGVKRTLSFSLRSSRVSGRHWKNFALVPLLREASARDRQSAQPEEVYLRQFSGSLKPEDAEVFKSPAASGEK
Sequence of D(1A) dopamine receptor (Homo sapiens) (P21728 whole entry, looked up): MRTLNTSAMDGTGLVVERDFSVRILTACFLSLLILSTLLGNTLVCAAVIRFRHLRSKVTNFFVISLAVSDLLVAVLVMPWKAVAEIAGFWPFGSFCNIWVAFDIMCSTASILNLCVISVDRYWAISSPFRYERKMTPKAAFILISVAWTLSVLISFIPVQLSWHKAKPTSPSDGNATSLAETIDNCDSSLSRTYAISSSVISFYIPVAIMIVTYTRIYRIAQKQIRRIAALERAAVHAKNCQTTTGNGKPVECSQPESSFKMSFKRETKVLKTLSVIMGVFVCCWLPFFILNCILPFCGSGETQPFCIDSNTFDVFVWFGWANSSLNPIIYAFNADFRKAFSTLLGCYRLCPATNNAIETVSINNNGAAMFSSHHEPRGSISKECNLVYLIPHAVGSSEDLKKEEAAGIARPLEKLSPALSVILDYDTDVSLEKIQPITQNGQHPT
Sequence of Methanococcus maripaludis chaperonin (MmCpn) (Q6LX38 1-543): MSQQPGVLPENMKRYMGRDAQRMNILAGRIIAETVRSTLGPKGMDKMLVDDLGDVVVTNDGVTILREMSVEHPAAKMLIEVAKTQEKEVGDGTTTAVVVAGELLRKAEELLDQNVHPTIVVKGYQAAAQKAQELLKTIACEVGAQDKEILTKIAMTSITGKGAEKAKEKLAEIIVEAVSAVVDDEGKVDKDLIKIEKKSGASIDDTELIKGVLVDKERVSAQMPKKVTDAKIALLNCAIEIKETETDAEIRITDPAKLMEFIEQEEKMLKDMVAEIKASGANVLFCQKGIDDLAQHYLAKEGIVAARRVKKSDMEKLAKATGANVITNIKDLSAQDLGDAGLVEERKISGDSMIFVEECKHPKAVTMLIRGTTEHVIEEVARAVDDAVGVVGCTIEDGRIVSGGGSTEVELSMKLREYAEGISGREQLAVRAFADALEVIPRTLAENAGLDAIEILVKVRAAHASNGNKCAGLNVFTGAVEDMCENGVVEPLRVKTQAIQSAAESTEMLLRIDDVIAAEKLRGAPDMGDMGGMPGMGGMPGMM
Sequence of ATPase family AAA domain-containing protein 5 (Homo sapiens) (Q96QE3 whole entry, looked up, the tested form may be a part): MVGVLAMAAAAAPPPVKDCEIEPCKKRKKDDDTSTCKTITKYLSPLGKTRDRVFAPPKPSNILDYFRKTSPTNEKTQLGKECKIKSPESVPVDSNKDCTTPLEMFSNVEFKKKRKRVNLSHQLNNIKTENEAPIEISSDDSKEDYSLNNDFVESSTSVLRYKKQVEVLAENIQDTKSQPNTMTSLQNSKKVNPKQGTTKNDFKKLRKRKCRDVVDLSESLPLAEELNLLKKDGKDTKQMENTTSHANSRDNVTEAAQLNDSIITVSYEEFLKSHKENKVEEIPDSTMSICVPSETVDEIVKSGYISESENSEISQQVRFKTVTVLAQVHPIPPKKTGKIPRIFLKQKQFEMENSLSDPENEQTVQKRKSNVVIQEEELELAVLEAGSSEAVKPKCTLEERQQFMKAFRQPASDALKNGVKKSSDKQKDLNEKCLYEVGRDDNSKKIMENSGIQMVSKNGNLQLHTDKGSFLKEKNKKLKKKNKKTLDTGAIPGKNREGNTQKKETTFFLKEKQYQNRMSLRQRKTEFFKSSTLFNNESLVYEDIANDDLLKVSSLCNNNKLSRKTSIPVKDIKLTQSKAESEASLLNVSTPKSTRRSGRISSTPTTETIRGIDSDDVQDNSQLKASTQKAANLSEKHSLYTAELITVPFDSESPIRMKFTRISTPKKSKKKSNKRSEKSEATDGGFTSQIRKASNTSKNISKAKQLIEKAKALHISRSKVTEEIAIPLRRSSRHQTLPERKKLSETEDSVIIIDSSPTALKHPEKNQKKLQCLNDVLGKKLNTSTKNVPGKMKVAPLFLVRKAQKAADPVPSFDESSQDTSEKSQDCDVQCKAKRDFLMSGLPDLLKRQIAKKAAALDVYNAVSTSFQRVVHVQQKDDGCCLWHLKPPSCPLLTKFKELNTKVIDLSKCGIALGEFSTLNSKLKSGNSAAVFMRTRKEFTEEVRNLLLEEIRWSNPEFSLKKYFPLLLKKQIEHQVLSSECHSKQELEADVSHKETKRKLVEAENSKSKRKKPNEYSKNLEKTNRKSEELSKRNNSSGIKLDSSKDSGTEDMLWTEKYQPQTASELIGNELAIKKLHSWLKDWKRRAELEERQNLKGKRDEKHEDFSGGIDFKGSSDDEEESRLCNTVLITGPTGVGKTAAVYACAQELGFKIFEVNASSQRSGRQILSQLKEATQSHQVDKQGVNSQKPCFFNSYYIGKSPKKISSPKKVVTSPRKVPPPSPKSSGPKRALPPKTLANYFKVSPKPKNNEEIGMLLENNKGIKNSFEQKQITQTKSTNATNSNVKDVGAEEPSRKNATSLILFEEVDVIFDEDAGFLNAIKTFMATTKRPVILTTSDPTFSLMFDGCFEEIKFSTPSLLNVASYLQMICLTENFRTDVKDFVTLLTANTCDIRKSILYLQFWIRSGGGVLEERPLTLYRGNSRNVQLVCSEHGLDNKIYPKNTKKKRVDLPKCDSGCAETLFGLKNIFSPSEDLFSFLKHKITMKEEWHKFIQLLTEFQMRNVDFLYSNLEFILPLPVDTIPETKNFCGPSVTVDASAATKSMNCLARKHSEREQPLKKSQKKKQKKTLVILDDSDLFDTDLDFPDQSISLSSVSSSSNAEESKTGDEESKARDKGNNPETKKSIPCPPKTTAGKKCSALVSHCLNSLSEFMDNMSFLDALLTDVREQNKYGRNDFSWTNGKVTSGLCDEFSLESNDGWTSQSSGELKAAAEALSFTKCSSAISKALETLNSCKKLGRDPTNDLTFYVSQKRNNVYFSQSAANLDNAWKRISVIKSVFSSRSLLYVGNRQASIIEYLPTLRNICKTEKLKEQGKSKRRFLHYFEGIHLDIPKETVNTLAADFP
Sequence of Thyrotropin receptor (Homo sapiens) (P16473 whole entry, looked up): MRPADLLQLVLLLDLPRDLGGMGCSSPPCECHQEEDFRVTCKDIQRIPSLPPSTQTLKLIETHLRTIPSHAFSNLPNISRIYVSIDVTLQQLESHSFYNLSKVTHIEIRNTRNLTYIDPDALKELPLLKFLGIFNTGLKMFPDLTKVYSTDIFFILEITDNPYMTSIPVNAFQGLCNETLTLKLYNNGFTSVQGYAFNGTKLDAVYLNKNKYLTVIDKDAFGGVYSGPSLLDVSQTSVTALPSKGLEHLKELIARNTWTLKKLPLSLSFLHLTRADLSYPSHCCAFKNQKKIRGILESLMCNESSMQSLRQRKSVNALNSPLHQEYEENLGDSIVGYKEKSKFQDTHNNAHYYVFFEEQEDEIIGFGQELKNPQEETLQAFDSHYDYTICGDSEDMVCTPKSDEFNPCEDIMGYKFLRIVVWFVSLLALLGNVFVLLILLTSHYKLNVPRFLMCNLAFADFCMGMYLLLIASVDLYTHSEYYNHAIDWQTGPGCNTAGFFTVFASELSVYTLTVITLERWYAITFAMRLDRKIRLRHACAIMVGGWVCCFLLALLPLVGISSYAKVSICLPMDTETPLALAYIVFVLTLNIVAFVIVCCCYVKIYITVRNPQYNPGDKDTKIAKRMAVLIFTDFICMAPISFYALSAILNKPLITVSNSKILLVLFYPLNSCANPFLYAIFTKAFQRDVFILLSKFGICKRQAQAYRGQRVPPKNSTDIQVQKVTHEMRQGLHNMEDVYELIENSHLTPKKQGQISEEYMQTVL

Question: Which Potency [1] does the source give for `NCC(O)c1ccc(O)cc1` (stereo not given) here?
Answer: inactive

Question: What about the outcome [2] of the same molecule?
Answer: inactive

Question: What about the outcome [3] of the same molecule?
Answer: inactive

Question: What about the outcome [4] of the same molecule?
Answer: inactive

Question: What about the Potency [5] of the same molecule?
Answer: inactive

Question: What about the Potency [6] of the same molecule?
Answer: inactive

Question: What about the Potency [7] of the same molecule?
Answer: inactive

Question: And the Potency [8]?
Answer: inactive

Question: And the Potency [9]?
Answer: inactive

Question: Which Potency [1] does the source give for `CC(COc1ccccc1)N(CCCl)Cc1ccccc1` (stereo not given) here?
Answer: 0.0095 µM (active)

Question: Which results are given for `Fc1ccc(C(OCCN2CCN(CCCc3ccccc3)CC2)c2ccc(F)cc2)cc1`?
Answer: Potency [1]: 39.8 µM (active); outcome [2]: inactive; outcome [3]: inactive; outcome [4]: inactive; Potency [5]: inactive; Potency [6]: inactive; Potency [7]: inactive; Potency [8]: inactive; Potency [9]: 23.1 µM (active)

Question: For `CCCC(C)(COC(N)=O)COC(=O)NC(C)C` (stereo not given), which Potency [1] is on record?
Answer: 0.006 µM (active)

Question: And the outcome [2]?
Answer: inactive

Question: And the outcome [3]?
Answer: inactive

Question: What about the outcome [4] of the same molecule?
Answer: inactive

Question: And the Potency [5]?
Answer: inactive

Question: What about the Potency [6] of the same molecule?
Answer: inactive

Question: What about the Potency [7] of the same molecule?
Answer: inactive

Question: And the Potency [8]?
Answer: inactive

Question: And the Potency [9]?
Answer: inactive

Question: For `Nc1ccncc1`, which outcome [2] is on record?
Answer: inactive

Question: What about the outcome [3] of the same molecule?
Answer: inactive

Question: What about the outcome [4] of the same molecule?
Answer: inactive

Question: And the Potency [5]?
Answer: inactive

Question: And the Potency [6]?
Answer: inactive

Question: And the Potency [7]?
Answer: inactive

Question: What about the Potency [8] of the same molecule?
Answer: inactive

Question: What about the Potency [9] of the same molecule?
Answer: inactive

Question: With `COc1cc2c(c(OC)c1OC)-c1ccc(OC)c(=O)cc1[C@@H](NC(C)=O)CC2` as the molecule, how does the Potency [1] read?
Answer: inactive

Question: And the Potency [8]?
Answer: 0.461 µM (active)

Question: With `CC(C)(N)Cc1ccc(Cl)cc1` as the molecule, how does the outcome [10] read?
Answer: inactive

Question: Which results are given for `CCn1cc(C(=O)O)c(=O)c2ccc(C)nc21`?
Answer: outcome [3]: inactive; outcome [4]: inactive

Question: Which results are given for `Cc1cc2c(C(C)C)c(O)c(O)c(C=O)c2c(O)c1-c1c(C)cc2c(C(C)C)c(O)c(O)c(C=O)c2c1O`?
Answer: Potency [1]: 10 µM (active); Potency [5]: 22.4 µM (active); Potency [9]: 8.2 µM (active)

Question: Which results are given for `O=C1NCN(c2ccccc2)C12CCN(CC1COc3ccccc3O1)CC2` (stereo not given)?
Answer: outcome [2]: inactive; outcome [3]: inactive; outcome [4]: inactive; Potency [5]: inactive; Potency [6]: inactive; Potency [7]: inactive; Potency [8]: inactive

Question: Which results are given for `O=c1[nH]c2ccccc2n1CCCN1CCC(n2c(=O)[nH]c3cc(Cl)ccc32)CC1`?
Answer: outcome [2]: inactive; outcome [3]: inactive; outcome [4]: inactive; Potency [5]: inactive; Potency [6]: inactive; outcome [10]: inactive; Potency [8]: inactive; Potency [9]: 16.4 µM (active)

Question: Which outcome [2] does the source give for `CC[C@@H](CO)NC(=O)[C@@H]1C=C2c3cccc4c3c(cn4C)C[C@H]2N(C)C1` here?
Answer: inactive

Question: And the Potency [5]?
Answer: inactive

Question: What about the Potency [6] of the same molecule?
Answer: inactive

Question: And the outcome [10]?
Answer: inactive

Question: What about the Potency [8] of the same molecule?
Answer: inactive

Question: And the Potency [9]?
Answer: inactive

Question: With `FC(F)(F)c1cccc(C2=CCN(CCc3ccc4ccccc4c3)CC2)c1` as the molecule, how does the outcome [10] read?
Answer: inactive

Question: Which outcome [10] does the source give for `Oc1cc(Cl)ccc1Oc1ccc(Cl)cc1Cl` here?
Answer: inactive

Question: With `CN1C(=S)CN=C(c2ccccc2)c2cc(Cl)ccc21` as the molecule, how does the outcome [10] read?
Answer: inactive

Question: Which results are given for `c1ccc(C2CC2)c(OCC2=NCCN2)c1`?
Answer: outcome [2]: inactive; outcome [3]: inactive; outcome [4]: inactive; Potency [5]: inactive; Potency [6]: inactive; Potency [7]: inactive; Potency [8]: inactive; Potency [9]: inactive

Question: Which outcome [10] does the source give for `CC(C)=CC1C(C(=O)OCc2cccc(Oc3ccccc3)c2)C1(C)C` (stereo not given) here?
Answer: inactive

Question: What does the source list for `CC[N+](CC)(CC)CC`?
Answer: outcome [3]: inactive; outcome [4]: inactive; outcome [10]: inactive

Question: Which Potency [1] does the source give for `COc1ccc(Cc2nccc3cc(OC)c(OC)cc23)cc1OC` here?
Answer: 0.006 µM (active)

Question: And the outcome [3]?
Answer: inactive

Question: What about the outcome [4] of the same molecule?
Answer: inactive

Question: With `O=c1c(O)c(-c2ccc(O)c(O)c2)oc2cc(O)cc(O)c12` as the molecule, how does the Potency [6] read?
Answer: 4.11 µM (active)

Question: And the Potency [9]?
Answer: 20.6 µM (active)

Question: For `CCOC(=O)C1(c2ccccc2)CCN(CCC(C#N)(c2ccccc2)c2ccccc2)CC1`, which outcome [10] is on record?
Answer: inactive

Question: Which Potency [6] does the source give for `CN(C)CCC=C1c2ccccc2CCc2ccccc21` here?
Answer: inactive

Question: What about the Potency [7] of the same molecule?
Answer: 1.12 µM (active)

Question: Which outcome [10] does the source give for `CC1NCCOC1c1ccccc1` (stereo not given) here?
Answer: inactive

Question: For `COc1ccc(C(=O)c2c(C)n(CCN3CCOCC3)c3ccccc23)cc1`, which outcome [10] is on record?
Answer: inactive

Question: For `C=C1CC[C@@]2(O)[C@H]3Cc4ccc(O)c5c4[C@@]2(CCN3CC2CC2)[C@H]1O5`, which outcome [10] is on record?
Answer: inactive

Question: With `CCOP(=S)(OCC)Oc1cc(C)nc(C(C)C)n1` as the molecule, how does the outcome [10] read?
Answer: inactive

Question: Which outcome [2] does the source give for `N#CC(C#N)=Cc1ccc(O)c(O)c1` here?
Answer: inactive

Question: And the outcome [3]?
Answer: inactive

Question: And the outcome [4]?
Answer: inactive

Question: And the Potency [5]?
Answer: inactive

Question: What about the Potency [7] of the same molecule?
Answer: inactive

Question: And the Potency [8]?
Answer: inactive

Question: What about the Potency [9] of the same molecule?
Answer: inactive

Question: With `CCN(CC)CCN1C(=O)CN=C(c2ccccc2F)c2cc(Cl)ccc21` as the molecule, how does the outcome [10] read?
Answer: inactive

Question: What does the source list for `CC[C@@H](CO)NC(=O)[C@@H]1C=C2c3cccc4[nH]cc(c34)C[C@H]2N(C)C1`?
Answer: outcome [2]: inactive; Potency [5]: inactive; Potency [6]: inactive; Potency [7]: 0.447 µM (active); Potency [8]: inactive; Potency [9]: inactive

Question: For `CC(C)=CCOc1c2occc2cc2ccc(=O)oc12`, which outcome [2] is on record?
Answer: inactive

Question: What about the Potency [5] of the same molecule?
Answer: inactive

Question: What about the Potency [6] of the same molecule?
Answer: inactive

Question: And the Potency [7]?
Answer: inactive

Question: And the Potency [8]?
Answer: inactive

Question: What about the Potency [9] of the same molecule?
Answer: inactive

Question: For `CC(C)C(=O)Nc1ccc([N+](=O)[O-])c(C(F)(F)F)c1`, which Potency [1] is on record?
Answer: inactive

Question: What about the Potency [6] of the same molecule?
Answer: inactive

Question: And the Potency [8]?
Answer: inactive

Question: With `Clc1cccc(N2CCNCC2)c1` as the molecule, how does the outcome [3] read?
Answer: inactive

Question: And the outcome [4]?
Answer: inactive

Question: What does the source list for `OCCN1CCN(CCCN2c3ccccc3Sc3ccc(C(F)(F)F)cc32)CC1`?
Answer: Potency [1]: 0.006 µM (active); Potency [6]: inactive

Question: For `CN(C)C(=O)C(CCN1CCC(O)(c2ccc(Cl)cc2)CC1)(c1ccccc1)c1ccccc1`, which Potency [8] is on record?
Answer: inactive
